Inconclusive results are not listed. Calls of active or inactive are those of the source. How the source made its calls: active means hit-call score of the fitted dose curve at least 0.9, where 1 is the maximum; inconclusive means response in the unintended direction; inactive means score below 0.9.

The target of this experiment is Peroxisome proliferator-activated receptor gamma (Homo sapiens) (UniProt P37231). Put plainly: OT_PPARg_PPARgSRC1_0480: Odyssey Thera (OT) 8-hour Protein-Complementation Assay for Peroxisome Proliferator-activated Receptor Gamma / SRC-1 Co-activator (AID 2283387).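 Further: nuclear to cytoplasmic split Venus YFP fluorescence ratio reporting PPARg SRC-1 interaction.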 The procedure: OT_PPARg_PPARgSRC1_0480 is a cell-based assay that uses HEK293T, a human kidney cell line, with measurements taken at 8 hours after chemical dosing in a 384-well plate.OT_PPARg_PPARgSRC1_0480 is one of one assay component(s) measured or calculated from the OT_PPARg_PPARgSRC1_0480 assay. It is designed to make measurements of protein fragment complementation, a form of binding reporter, as detected with fluorescence intensity signals by Protein-fragment Complementation technology.Data from the assay component OT_PPARg_PPARgSRC1_0480 was analyzed into 1 assay endpoint. This assay endpoint, OT_PPARg_PPARgSRC1_0480, was analyzed in the positive analysis fitting direction relative to DMSO as the negative control and baseline of activity. Using a type of binding reporter, measures of receptor for gain-of-signal activity can be used to understand the binding at the pathway-level as they relate to the gene PPARG. Furthermore, this assay endpoint can be referred to as a primary readout, because the performed assay has only produced 1 assay endpoint. To generalize the intended target to other relatable targets, this assay endpoint is annotated to the nuclear receptor intended target family, where the subfamily is non-steroidal.
Sequence of Peroxisome proliferator-activated receptor gamma (Homo sapiens) (P37231 whole entry, looked up, the tested form may be a part): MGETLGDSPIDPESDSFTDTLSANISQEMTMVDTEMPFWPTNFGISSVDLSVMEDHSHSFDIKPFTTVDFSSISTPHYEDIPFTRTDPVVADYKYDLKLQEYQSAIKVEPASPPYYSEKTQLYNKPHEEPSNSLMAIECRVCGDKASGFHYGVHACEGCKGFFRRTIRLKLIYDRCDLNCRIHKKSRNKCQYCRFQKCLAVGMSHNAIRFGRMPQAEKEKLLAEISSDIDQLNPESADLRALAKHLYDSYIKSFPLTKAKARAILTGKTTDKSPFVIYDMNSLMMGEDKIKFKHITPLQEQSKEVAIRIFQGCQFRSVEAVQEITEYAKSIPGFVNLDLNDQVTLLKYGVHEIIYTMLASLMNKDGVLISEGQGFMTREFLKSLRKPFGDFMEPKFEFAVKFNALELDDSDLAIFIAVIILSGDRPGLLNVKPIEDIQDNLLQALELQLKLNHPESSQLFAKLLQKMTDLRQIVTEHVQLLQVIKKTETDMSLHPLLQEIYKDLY
The OT PPARg/SRC-1 assay assessed receptor-chemical interactions using a rapidly maturing, intensely fluorescent mutant of YFP known as Venus, rationally dissected into two separate fragments. The fragments were obtained as follows: first, fragments coding for YFP1 and YFP2 (corresponding to amino acid residues 1-158 and 159-239 of the full length YFP, respectively) were generated by oligonucleotide synthesis (Blue Heron Biotechnology), and then PCR mutagenesis was used to generate the mutant fragments IFP1 and IFP2. Fusion constructs were transfected into HEK293T cells with a (Gly4Ser)2 linker between the PPARg/SRC-1 and YFP fragment genes to facilitate complementation when interacting proteins bring fragments into close proximity. The construct is transiently transfected in HEK293T cells 48 hours prior to treatment with test compounds. Cells are seeded into optical quality 384-well poly-D-lysine coated plates in MEM alpha medium (Invitrogen) supplemented with 10 percent FBS (Gemini Bio-Products) 1 percent penicillin and 1 percent streptomycin, and grown in 37C incubator equilibrated to 5 percent CO2. Cells are allowed to adhere for 24 hours prior to treatment with compounds of interest or controls for 8 hours. Cells are fixed in 4 percent formaldehyde and stained with Draq5 (BioStatus) to identify cells and subcellular compartment boundaries prior to signal detection. 8 Images per well were acquired on an Evotec Opera at 2 wavelengths (488 and 635nm), and the ratio of fluorescence in the nucleus relative to fluorescence in the cytoplasm (N/C Ratio) in the 488nm channel was calculated for a minimum of 350 cells per image.
Take `CCNCCO`: the compound was called inactive.
With `Cc1cc(=O)oc2cc(N(C)C)ccc12` the entry was “inactive”.
With `CCC(=O)O[C@@H]1C[C@H]2CC[C@]1(C)C2(C)C` the entry was “inactive”; with `CN1CCOCC1`, “inactive”; with `CCCCCCC(CO)CCCC` (stereo not given), “inactive”.
With `OC[C@H]1O[C@@H]2O[C@H]3[C@H](O)[C@@H](O)[C@@H](O[C@H]4[C@H](O)[C@@H](O)[C@@H](O[C@H]5[C@H](O)[C@@H](O)[C@@H](O[C@H]6[C@H](O)[C@@H](O)[C@@H](O[C@H]7[C@H](O)[C@@H](O)[C@@H](O[C@H]8[C@H](O)[C@@H](O)[C@@H](O[C@H]9[C@H](O)[C@@H](O)[C@@H](O[C@H]1[C@H](O)[C@H]2O)O[C@@H]9CO)O[C@@H]8CO)O[C@@H]7CO)O[C@@H]6CO)O[C@@H]5CO)O[C@@H]4CO)O[C@@H]3CO` the entry was “inactive”; with `O=C(CC(=O)c1ccccc1)c1ccccc1`, “inactive”.
For the compound `CN(C)c1cccc(O)c1`, the call was inactive.
With `O=CCc1ccccc1` the entry was “inactive”.
The value for `C=Cc1ccc(C)cc1` was “inactive”; that for `CCCCC(CC)COC(C)=O` (stereo not given) was “inactive”.
With `CS(=O)(=O)OCCCCOS(C)(=O)=O` the entry was “inactive”; with `CCc1cc(Cc2cc(CC)cc(C(C)(C)C)c2O)c(O)c(C(C)(C)C)c1`, “inactive”.
Consider `CCOC(=O)[C@@H](C)Oc1ccc(Oc2nc3ccc(Cl)cc3o2)cc1`, for which the result was inactive.
With `CCCCCCCCc1ccc(S(=O)(=O)O)cc1` the entry was “inactive”.
With `CCCCCCCCC=CCCCCCCCC1=NCCN1CCO` the entry was “inactive”.
With `C=CC(C)(O)CCC=C(C)C` (stereo not given), the result was inactive.
With `COc1ccccc1N=Nc1c(S(=O)(=O)O)cc2cc(S(=O)(=O)O)cc(NC(C)=O)c2c1O` the entry was “inactive”; with `CCCCCC(C=O)=Cc1ccccc1`, “inactive”; with `O=C(c1ccccc1)C(O)c1ccccc1` (stereo not given), “inactive”.
For `O=Cc1ccccc1S(=O)(=O)O`, the compound was called inactive.
With `CC(CN=Cc1ccccc1O)N=Cc1ccccc1O` (stereo not given) the entry was “inactive”; with `CS(C)=O`, “inactive”; with `CC(C)Nc1nc(N)nc(Cl)n1`, “inactive”.
Turning to `C=C[Si]1(C)O[Si](C)(C=C)O[Si](C)(C=C)O[Si](C)(C=C)O1` (stereo not given), the result was inactive.
As to `CC(C)NCC(O)COc1ccc(CC(N)=O)cc1` (stereo not given), the compound was called inactive.
The value for `CCCCCCCC/C=C\CCCCCCCC(=O)OCC` was “inactive”; that for `O=P(O)(O)O` was “inactive”; that for `CCCCCCCCCC(=O)OC` was “inactive”.
Take `CCCCCCC(C)(C)S`: the result was inactive.
For `CC(C)CC(C)CC(O)CC(C)C` (stereo not given), the compound was called inactive.
The value for `CC(C)CCCCCCCCCCCCCCC(=O)O` was “inactive”; that for `Nc1ccc2cc(S(=O)(=O)O)cc(O)c2c1N=Nc1ccccc1C(F)(F)F` was “inactive”; that for `CCCCCCCCCCCC(=O)OCC(O)CO` (stereo not given) was “inactive”.
With `CCC1(C)NC(=O)NC1=O` (stereo not given), the result was inactive.
The value for `Cc1cc(S(=O)(=O)O)ccc1N=Nc1c(O)ccc2ccccc12` was “inactive”; that for `O=C1NC2NC(=O)NC2N1` (stereo not given) was “inactive”.
The value for `C[Si](C)(C)O[Si](C)(C)C` was “inactive”.
Turning to `C[C@H]1O[C@@H](O[C@H]2[C@@H](O)C[C@H](O[C@H]3[C@@H](O)C[C@H](O[C@H]4CC[C@@]5(C)[C@H](CC[C@@H]6[C@@H]5C[C@@H](O)[C@]5(C)[C@@H](C7=CC(=O)OC7)CC[C@]65O)C4)O[C@@H]3C)O[C@@H]2C)C[C@H](O)[C@@H]1O`, the compound was classed as inactive.
The value for `OCCc1ccccc1` was “inactive”.

Values taken from PubChem BioAssay (EPA / NIEHS).
